Experimental findings from PubChem BioAssay (NCI) are described below.

Assay in all cases: NCI-60 one-dose screen, 48 h (100 = growth as untreated, 0 = no growth, -100 = all killed)
For assay [1], the system named is NCI-H23 lung. The settings on record: 10 µM unless noted.
Assay [2] concerns NCI-H226 lung. The settings on record: 10 µM unless noted.
Assay [3] concerns NCI-H322M lung. The settings on record: 10 µM unless noted.
Assay [4] has as its system HOP-62 NSCLC. The settings on record: 10 µM unless noted.
Assay [5] deals with HOP-92 NSCLC. The following applies: 10 µM.
The test system of assay [6] is NCI-H522 lung. The settings on record: 10 µM.
The subject of assay [7] is A549/ATCC NSCLC. The settings on record: 10 µM unless noted.
Assay [8] relates to 786-0 renal. The settings on record: 10 µM unless noted.
In assay [9] the test system is DU-145 prostate. The settings on record: 10 µM unless noted.
The test system of assay [10] is K-562 leukemia. The settings on record: 10 µM unless noted.
The subject of assay [11] is MALME-3M melanoma. The following applies: 10 µM unless noted.
For assay [12], the system named is MDA-MB-231 breast. The following applies: 10 µM unless noted.
The subject of assay [13] is RXF 393 renal. The settings on record: 10 µM unless noted.
Assay [14] concerns SF-268 CNS. The settings on record: 10 µM unless noted.
Assay [15] deals with SF-295 CNS. The settings on record: 10 µM unless noted.
Assay [16] relates to SF-539 CNS. The following applies: 10 µM unless noted.
For assay [17], the system named is UACC-257 melanoma. The following applies: 10 µM unless noted.
In assay [18] the test system is M14 melanoma. The following applies: 10 µM unless noted.
The subject of assay [19] is COLO 205 colon. The settings on record: 10 µM unless noted.

Structures are written as SMILES. The panel holds about 83,000 compounds, 20% with a hit somewhere; the sample as a whole holds those more often.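 Single-dose data. Exposure time 48 hours. Values below 10 considered active.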 Values without a mark were called inactive. Activity calls are given as the source filed them.

For the molecule `Cc1ccc(C(=O)Nc2ccc(CN3CCN(C)CC3)c(C(F)(F)F)c2)cc1C#Cc1cnc(N)c2ccc(F)cc12`, the growth in [1] is -77.3% (active); in assay [2] it was -45.5% (active); in assay [3] it was -99.3% (active); in assay [4] it was -68.8% (active); in assay [5], -90.3% (active); in assay [6], -75.1% (active). The growth in [7] was -87.5% (active); in assay [8], -85.3% (active); in assay [9], -91.7% (active); in assay [10] it was -78.2% (active); in assay [11], -88.4% (active); in assay [12] it was -90.7% (active). In addition, the growth is -90.8% (active) in [13]; -75.2% (active) in assay [14]; -76.9% (active) in assay [15]; -92.5% (active) in assay [16]; -60.9% (active) in assay [17]; -83.1% (active) in [18].

Turning to `C/C=C(/C)C(=O)OC1C=C(CO)C(=O)C(OC(=O)C(C)(O)C(C)Cl)C1C(C)C` (centres undefined), the growth in assay [1] is -50.1% (active); in assay [2] it was -19.4% (active); in [3] it was -10.6% (active); in assay [4], -1.29% (active); in assay [5], -50.2% (active); in assay [6], -34.4% (active). The growth was -18% (active) in [7]; -72.1% (active) in [8]; 3.58% (active) in [9]; 1.56% (active) in [10]; -76.6% (active) in assay [11]; -5.1% (active) in [12]. For the same molecule, the growth in assay [13] was -63.6% (active); in assay [14] it was 10.4%; in [15], -41.4% (active); in assay [16] it was -43.7% (active); in assay [17], -19.7% (active); in assay [18] it was -56.4% (active).

For `COc1ccc(Oc2[nH]n(C3=Nc4ccccc4Sc4ccccc43)c(=O)c2C#N)cc1`, the growth in [1] is 95.7%; in [2] it was 100%; in [3] it was 125%; in assay [4], 92.1%; in assay [5], 74.2%; in assay [6], 74.9%. Also, the growth is 98.4% in assay [7]; 104% in [8]; 111% in assay [19]; 104% in [9]; 125% in [10]; 169% in assay [11]. Besides, the growth in assay [12] was 95.6%; in [13], 94.2%; in assay [14], 88.3%; in assay [15], 99.2%; in assay [16] it was 96.7%; in [17], 104%. The growth in assay [18] was 104%.

As for `CCCNC(=O)Oc1ccc(/C(=C(/C)Cc2ccc(OC)cc2)c2ccc(OCCN3CCCCC3)cc2)cc1`, the growth in assay [1] was 90.8%; in [2], 95.1%; in assay [3] it was 81.5%; in [4], 84.9%; in assay [5], 61%; in assay [6], 84.8%. Also, the growth is 84.4% in assay [7]; 81.8% in assay [8]; 79% in [19]; 97% in assay [9]; 50.8% in assay [10]; 112% in assay [11]. The growth in [12] is 79.5%; in assay [13], 88.7%; in [14] it was 81.8%; in assay [15] it was 102%; in assay [16] it was 94%; in assay [17], 93.7%. In addition, the growth in [18] is 85.6%.

As for `COc1cc2oc(-c3ccc(NC(=O)c4ccccc4)cc3)cc(=O)c2c(OC)c1OC`, the growth was 82.4% in assay [1]; 85.4% in assay [2]; 69.4% in [3]; 90.3% in assay [4]; 69.2% in assay [5]; 70.2% in assay [6]. Moreover, the growth was 80.3% in [7]; 90.4% in assay [8]; 82.3% in assay [9]; 102% in assay [10]; 74.8% in assay [11]; 74.9% in [12]. Further, the growth in [13] is 90.2%; in assay [14], 77.5%; in assay [15], 77.4%; in assay [16] it was 81.6%; in assay [17], 97.3%; in [18] it was 92.8%.

As to `CCCNC(=O)Oc1ccc(/C(=C(/CC)Cc2ccccc2)c2ccc(OCCN(CC)CC)cc2)cc1`, the growth in assay [1] was 83.8%; in assay [2], 87.3%; in assay [3], 87.4%; in assay [4], 84.2%; in assay [5] it was 55.7%; in [6], 76.8%. Moreover, the growth in assay [7] is 63.6%; in assay [8], 80.7%; in [19], -49% (active); in assay [9] it was 86.1%; in assay [10], -31.9% (active); in assay [11], 79.6%. In addition, the growth in assay [12] was 60.8%; in assay [13] it was 66.8%; in [14], 71.4%; in assay [15], 97.8%; in [16], 89.7%; in assay [17], 82.6%. Moreover, the growth in assay [18] is -35.3% (active).

For the molecule `O=C(O)c1ccc(Br)nc1`, the growth in [1] was 102%; in assay [2], 98.4%; in [3] it was 101%; in assay [4], 91.6%; in [5], 94.6%; in assay [6], 87.8%. In addition, the growth is 89.6% in assay [7]; 100% in [8]; 105% in assay [19]; 100% in assay [9]; 100% in [10]; 94.2% in assay [11]. Also, the growth is 100% in assay [12]; 105% in [13]; 95.4% in assay [14]; 96.9% in assay [15]; 97.7% in assay [16]; 88.3% in assay [17]. In addition, the growth in assay [18] was 101%.

Consider `COc1ccc(-c2nc(SCC(C)C)nc(Nc3ccc(C(=O)O)cc3)c2C#N)cc1`, for which the growth is 88.8% in [1]; 87.7% in [2]; 96.9% in assay [3]; 116% in [4]; 89% in [5]; 84.7% in [6]. The growth is 89% in assay [7]; 106% in [8]; 89.7% in [19]; 88.7% in assay [9]; 89% in [10]; -57.7% (active) in assay [11]. In addition, the growth was 109% in assay [12]; 83.1% in assay [13]; 91% in [14]; 75.9% in assay [15]; 97.1% in assay [16]; 96.9% in [17]. For the same molecule, in assay [18], the growth was 93%.
